# Source: PubChem BioAssay (NCI)
# Where “and” joins values, the source holds several entries; their conditions need not be identical. Identical values can stand only once. Compounds without any hit were thinned out: in the full panel of roughly 83,000, 20% have a hit.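 Treatment: one concentration, 48 hours, 96-well format. Scoring: percent growth, with anything below 10 considered active.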 Calls of active or inactive are those of the source.
# Tests used:
# Assay in all cases: NCI-60 one-dose screen, 48 h (100 = growth as untreated, 0 = no growth, -100 = all killed)
# Details in all cases: 10 µM unless noted
# [1] = test system: HCT-15 colon
# [2] = test system: HT29 colon
# [3] = test system: SNB-75 CNS
# [4] = test system: SNB-19 CNS
# [5] = test system: U251 CNS
# [6] = test system: PC-3 prostate
# [7] = test system: SK-MEL-5 melanoma
# [8] = test system: UACC-62 melanoma
# [9] = test system: LOX IMVI melanoma
# [10] = test system: SK-MEL-28 melanoma
# [11] = test system: SK-MEL-2 melanoma
# [12] = test system: EKVX NSCLC
# [13] = test system: SN12C renal
# [14] = test system: TK-10 renal
# [15] = test system: ACHN renal
# [16] = test system: CAKI-1 renal
# [17] = test system: A498 renal
# [18] = test system: CCRF-CEM leukemia
# [19] = test system: MOLT-4 leukemia
# [20] = test system: UO-31 renal
Compound,growth [1],growth [2],growth [3],growth [4],growth [5],growth [6],growth [7],growth [8],growth [9],growth [10],growth [11],growth [12],growth [13],growth [14],growth [15],growth [16],growth [17],growth [18],growth [19],growth [20]
COc1ccc(N=N/N=c2\sc3cc(OC)ccc3n2C)cc1,98.9% (inactive),78.9% (inactive),101% (inactive),98% (inactive),77.7% (inactive),77.9% (inactive),84.6% (inactive),83.1% (inactive),105% (inactive),94% (inactive),83.8% (inactive),74.8% (inactive),89% (inactive),106% (inactive),97.4% (inactive),96.8% (inactive),97% (inactive),93.5% (inactive),92.1% (inactive),
Cc1ccc(NS(=O)(=O)c2ccc(C)cc2)cc1,101% (inactive) and 104% (inactive),101% (inactive) and 90.4% (inactive),87.7% (inactive) and 102% (inactive),106% (inactive) and 102% (inactive),96.9% (inactive) and 86.6% (inactive),97.7% (inactive) and 94% (inactive),97.8% (inactive) and 95.3% (inactive),91% (inactive) and 99.2% (inactive),99.2% (inactive) and 96% (inactive),116% (inactive) and 110% (inactive),101% (inactive) and 79.6% (inactive),96.3% (inactive),105% (inactive) and 99.8% (inactive),104% (inactive) and 91.5% (inactive),113% (inactive) and 96.6% (inactive),90.9% (inactive) and 96% (inactive),92.8% (inactive) and 93.4% (inactive),92.3% (inactive) and 97.2% (inactive),94% (inactive) and 98.5% (inactive),
Cn1c2c(c3ccccc31)CCN1C[C@@H]3CCCC[C@H]3C[C@@H]21,9.14% (active),1.8% (active),-21.7% (active),18.3% (inactive),19.8% (inactive),23% (inactive),-16.1% (active),,15.6% (inactive),31.1% (inactive),-2.5% (active),26.3% (inactive),32.7% (inactive),32.2% (inactive),,18.9% (inactive),-5.89% (active),25.2% (inactive),31.3% (inactive),22.9% (inactive)
NC(=O)/C=C/C(=O)c1c(Cl)cccc1Cl,-61.2% (active),-39.6% (active),-99.5% (active),9.41% (active),-59.1% (active),-96% (active),-94.5% (active),-71.1% (active),-43.5% (active),-99.1% (active),-67.4% (active),-36.4% (active),-90.2% (active),-83.7% (active),,-86.9% (active),-58.4% (active),-33.9% (active),,
CCCCCCCCCCCCCCCCN(CC)CC,-90.2% (active),-56.8% (active),-22.6% (active),-87.9% (active),-66.8% (active),0.915% (active),-97.7% (active),-86.6% (active),-100% (active),-91% (active),-79.9% (active),-88.5% (active),-83.5% (active),-89.4% (active),,,107% (inactive),-13.4% (active),-71.2% (active),
CNc1ccc2c(c1)c1ccccc1n2C,104% (inactive),115% (inactive),98.7% (inactive),111% (inactive),95.9% (inactive),96% (inactive),101% (inactive),,99.9% (inactive),117% (inactive),103% (inactive),106% (inactive),102% (inactive),97.9% (inactive),114% (inactive),,88.8% (inactive),109% (inactive),88.1% (inactive),92.4% (inactive)
CN(C)c1ccc(C(=C2C=CC(=[N+](C)C)C=C2)c2ccc(N(C)C)cc2)cc1 (tested in a mixture with another compound),-74.7% (active),-87.3% (active),-97.3% (active),-99.1% (active),-95.8% (active),-38% (active),-99.3% (active),-64.4% (active),-89.2% (active),-87% (active),-66.9% (active),-35.6% (active),-48.3% (active),-79.2% (active),,-43.7% (active),-93.2% (active),,-23.7% (active),-80.8% (active)
O=C1c2cccnc2-c2nccc3c2c1nc1cc(Br)ccc13,-49.5% (active) and -71.3% (active),-35% (active) and -75.9% (active),9.53% (active) and -98.7% (active),-49.7% (active) and -79% (active),-75% (active) and -97.8% (active),-43.2% (active) and -86.6% (active),-97% (active) and -95.4% (active),-95.1% (active) and -74.6% (active),-45.9% (active) and -71.1% (active),-67.5% (active) and -74.4% (active),16.8% (inactive) and -59% (active),32% (inactive) and -81.4% (active),11.5% (inactive) and -70.9% (active),44.5% (inactive) and -98.9% (active),,,-52% (active) and -78.4% (active),-26.3% (active) and -4.46% (active),,-80% (active) and -93% (active)
O=C(CC1(O)C(=O)Nc2c(Cl)ccc(Cl)c21)c1ccc(Cl)cc1Cl (stereo unspecified),101% (inactive),90.3% (inactive),70.1% (inactive),107% (inactive),96.4% (inactive),81% (inactive),100% (inactive),,100% (inactive),109% (inactive),98.9% (inactive),85.2% (inactive),104% (inactive),105% (inactive),,93.8% (inactive),79.7% (inactive),112% (inactive),106% (inactive),86.2% (inactive)
O=C(/C=C/c1cccc(Cl)c1)c1ccccc1,,95.2% (inactive) and 32.4% (inactive),104% (inactive) and 95.2% (inactive),89.3% (inactive) and 76.4% (inactive),75.9% (inactive) and 45% (inactive),96% (inactive) and 88.8% (inactive),94% (inactive) and 93.4% (inactive),81.5% (inactive),60.5% (inactive) and 20.8% (inactive),114% (inactive) and 109% (inactive),109% (inactive) and 100% (inactive),93.5% (inactive),92.3% (inactive) and 81% (inactive),84.8% (inactive),90.7% (inactive) and 81.5% (inactive),90.8% (inactive) and 75.4% (inactive),79.7% (inactive) and 102% (inactive),74.1% (inactive) and 63.7% (inactive),,77.7% (inactive) and 70% (inactive)
O=Nc1ccccc1N=O,51.4% (inactive),81.6% (inactive),46.6% (inactive),88.6% (inactive),78.3% (inactive),83.9% (inactive),,71.2% (inactive),60% (inactive),92.9% (inactive),90.2% (inactive),88.7% (inactive),71.6% (inactive),115% (inactive),,,110% (inactive),97.5% (inactive),99.9% (inactive),64% (inactive)
CCN(CC)CCOc1ccc(-c2nc3cc(Cl)ccc3s2)cc1,-71.9% (active),-100% (active),-0.875% (active),40.7% (inactive),-3.49% (active),4.44% (active),,,-86.5% (active),-79.7% (active),80.2% (inactive),57.3% (inactive),36% (inactive),8.65% (active),10.3% (inactive),,-0.459% (active),4.45% (active),-79.3% (active),
CN(Cc1cnc2nc(N)nc(N)c2n1)c1ccc(C(=O)NC(CCC(=O)O)C(=O)O)cc1 (stereo unspecified),26.4% (inactive),27.6% (inactive),59.6% (inactive),47.2% (inactive),35.7% (inactive),62.1% (inactive),,21.2% (inactive),13.2% (inactive),62.2% (inactive),79.6% (inactive),70.9% (inactive),26.9% (inactive),58.8% (inactive),26.8% (inactive),22.2% (inactive),35.4% (inactive),28.8% (inactive),24.4% (inactive),9.25% (active)
